Measurements as given in PubChem BioAssay (NCATS).
Inconclusive results are not listed. Where a call stands in place of a potency, no number is given. The source made the active and inactive calls. The call rests on the fitted dose curve; in most records, active means well fitted inhibition curve with a large enough effect; inconclusive means small, poorly fitted or top-dose-only effect; inactive means flat fitted curve, though single readings scatter. *1 amine or outer side, *2 acyl side, *3 side chain or, on linkers, in order; H or OH if unused. Where a SMILES comes first, the peptide text is derived from it. Bridges are numbered along the chain shown (N, C = ends). [ ]: non-standard residue; d: D form. The star is where a group is joined. ξ: configuration not given here. X10 = NC1=NCCC(C(N[*:1])C(=O)[*:2])N1; ΔAla(3-NHCONH2) = NC(=O)NC=C(N)C(=O)O; ξβ3hOrn = NCCCC(N)CC(=O)*; Dap = NC[CH](N)C(=O)O
Potency means the concentration at half of the fitted maximal effect.

Assay: Primary qHTS for inhibitors of nuclear receptor binding SET domain protein 2 (NSD2) in an isogenic RCH-ACV NSD2 p.E1099K mutant (9B) (AID 1645876); further: nearly all actives have a fitted effect of over 70% in size
Conditions: RCH-ACV (leukaemia line) NSD2 E1099K (9B) viability, CellTiter-Glo, 72 h; series mostly up to 44.9 µM
For `NCCCC(N)CC(=O)NCC1NC(=O)C(CO)NC(=O)C(N)CNC(=O)C(C2CCN=C(N)N2)NC(=O)C(=CNC(N)=O)NC1=O` (stereo not drawn) (H-[Dap]S[Dap](ξβ3hOrn)[ΔAla(3-NHCONH2)][X10]; lactam 1-C; configuration not given here), the outcome was “inactive [at 0.588 µM]”. For `CN1CC(=O)N2[C@H](c3ccc4c(c3)OCO4)c3[nH]c4ccccc4c3C[C@@H]2C1=O`, the Potency was “inactive”. With `O=C(NN1CCCC1)NS(=O)(=O)c1ccc(Cl)cc1` the Potency was “inactive”. For `O=c1[nH]c2ccccc2c(=O)n1CCCl`, the Potency was “inactive”. In the case of `C[C@@H]1CCC[C@H](C)N1CCCC(O)(c1ccccc1)c1ccccn1` (stereo not given in full), the Potency is reported as “inactive”. For `O=C(O)Cn1cnnn1`, the Potency was “inactive”. In the case of `Cc1coc2ccccc2c1=O`, the Potency is reported as “inactive”. In the case of `O=C(OCC(COC(=O)c1cccnc1)(COC(=O)c1cccnc1)COC(=O)c1cccnc1)c1cccnc1`, the Potency is reported as “inactive”. For `Cc1[nH]cnc1-c1ccc(Cl)cc1`, the Potency was “inactive”. In the case of `COC(=O)c1ccc(NC(C)=O)cc1OC`, the Potency is reported as “inactive”. For `CO/N=C(\C(=O)O)c1csc(NC(=O)CCl)n1`, the Potency was “inactive”. In the case of `O=C(c1ccco1)N1CCNCC1`, the Potency is reported as “inactive”. In the case of `Cc1ncc(CO)c(CO)c1O`, the Potency is reported as “inactive”. For `CCN1CCCC1CN` (stereo not given), the Potency was “inactive”. With `CN1C(=O)CC(C)(c2ccccc2)C1=O` (stereo not given) the Potency was “inactive”. For `COc1ccc2c(c1)CCCC2=O`, the Potency was “inactive”. In the case of `Nc1ncnc2c1ncn2Cc1c(F)cccc1Cl`, the Potency is reported as “inactive”. In the case of `CC(=O)Oc1ccc(C2(c3ccc(OC(C)=O)cc3)Oc3ccccc3NC2=O)cc1`, the Potency is reported as 8.17 µM (active). With `Cc1cccc(OCC(O)CNC(C)(C)C)c1C` (stereo not given) the Potency was “inactive”. With `CCCCOC(=O)CCCCCCCCC(=O)OCCCC` the Potency was “inactive”. For `CC(=O)[C@@]1(O)CC[C@H]2[C@@H]3C[C@H](C)C4=CC(=O)CC[C@]4(C)[C@H]3CC[C@@]21C`, the Potency was 23.7 µM (active). For `O=C(CCCl)NCCc1ccccc1`, the Potency was “inactive”. In the case of `CCCCOCCOC(=O)c1cccnc1`, the Potency is reported as “inactive”. In the case of `O=C(O)Cc1ccccc1Oc1ccc(Cl)cc1Cl`, the Potency is reported as “inactive”. In the case of `CN(C)CCN1CCN(c2cccc(Cl)c2)C1=O`, the Potency is reported as “inactive”. With `N[C@@H](Cc1cc(I)c(O)c(I)c1)C(=O)O` the Potency was “inactive”. In the case of `CCCCCCCCCCCCCCCCCCNC(=O)OC1CCN(C(=O)OC[C@H](COC(=O)N(Cc2cccc[n+]2CC)C(=O)c2ccccc2OC)OC)CC1`, the Potency is reported as 2.66 µM (active). With `Cc1ccccc1C(=O)N1CC/C(=N\OS(=O)(=O)O)c2ccc(Cl)cc21` the Potency was “inactive”. With `CCC(C(=O)NC(=O)NC(C)=O)c1ccccc1` (stereo not given) the Potency was “inactive”. With `CN(C)CCCOC1(Cc2ccccc2)CCCCCC1` the Potency was “inactive”. In the case of `Brc1ccc([C@H]2CN3CCSC3=N2)cc1`, the Potency is reported as “inactive”. In the case of `CC(=O)N(CC(O)CO)c1c(I)c(C(=O)NCCO)c(I)c(C(=O)NCC(O)CO)c1I` (stereo not given), the Potency is reported as “inactive”. For `O=C1CC[C@H](C(=O)N2CCCCC2)N1`, the Potency was “inactive”. In the case of `O=C1NC(c2ccccc2)(c2ccccc2)C(=O)N1COP(=O)(O)O`, the Potency is reported as “inactive”. With `O=S(=O)(O)c1ccc2nc(-c3ccccc3)[nH]c2c1` the Potency was “inactive”. In the case of `Cc1oc(=O)oc1COC(=O)[C@@H]1N2C(=O)[C@@H](NC(=O)[C@H](N)c3ccccc3)[C@H]2SC1(C)C`, the Potency is reported as “inactive”. With `Nc1ccc2c(c1)CN1C(=O)c3ccccc3C1=N2` the Potency was 7.31 µM (active). With `CCOC(=O)C(=O)CCCCCCl` the Potency was “inactive”. For `CC(=O)N[C@@H](CO)C(=O)N[C@@H](CC(=O)O)C(=O)N[C@@H](CCCCN)C(=O)N1CCC[C@H]1C(=O)O` (Ac-SDKP-OH), the Potency was “inactive”. In the case of `C[C@@]12CCC[C@H]1[C@@H]1CC[C@H]3C[C@@H](O)CC[C@]3(C)[C@H]1CC2`, the Potency is reported as “inactive”.
